Most compounds without a hit are left out; they make up all but 3.3% or so of the library.
Mcl1-Bid inh = Mcl-1/Bid binding inhibitors, primary screen, biochemical, TR-FRET, 1536-well. TR-FRET Mcl-1/Bid-Dy647 peptide binding. Induced myeloid leukemia cell differentiation protein Mcl-1 (Homo sapiens), Q07820. 220,000 compounds, 0.97% hits. AID 1021, 2008. inhibition, % at 21.7 µM;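 active means compounds that cut the binding signal by more than half at the single screening dose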;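 further: His-tagged Mcl-1 with europium anti-His antibody binding Bid BH3 peptide; 0% = Mcl-1 plus peptide wells and 100% = peptide-only wells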
Mcl1-Noxa inh = Mcl-1/Noxa binding inhibitors, primary screen, biochemical, TR-FRET, 1536-well; Induced myeloid leukemia cell differentiation protein Mcl-1 (Homo sapiens), Q07820; TR-FRET Mcl-1/Noxa peptide binding, 2 h; inhibition, % at 21.7 µM; 220,000 compounds, 1.5% hits;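 active means compounds that cut the protein-peptide binding signal by more than 50% relative to plate controls in a single-dose test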;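 further: His-tagged Mcl-1 with rhodamine Noxa BH3 peptide and terbium anti-His antibody; 0% = Mcl-1 plus Noxa peptide wells and 100% = peptide-only wells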
NCF1 inh = p47phox/p22phox peptide binding inhibitors, primary screen, biochemical, uHTS, NADPH oxidase regulatory subunit; Neutrophil cytosol factor 1 (Homo sapiens), P14598; fluorescence polarization, 2 h; inhibition, % at 24.7 µM; 220,000 compounds, 0.53% hits; AID 1274, 2008;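 further: 0% = p47phox with labelled peptide and 100% = labelled peptide alone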
Bim-Mcl-1 = inhibitors of Bim peptide binding to Mcl-1, primary screen, biochemical, bead-based flow cytometry, multiplex; Induced myeloid leukemia cell differentiation protein Mcl-1 (Homo sapiens), Q07820; Bim peptide-Mcl-1 binding; inhibition, % at 10 µM; 190,000 compounds, 0.1% hits; in the data active means inhibition above about 40%;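 further: 0% = no compound tracer wells and 100% = peptide blocker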
eIF4E 4G PPI = eIF4E–eIF4G protein interaction inhibitors, primary screen, biochemical, uHTS, TR-FRET, eIF4GI fragment. inhibition, % at 21.7 µM. TR-FRET eIF4E-eIF4GI(517-606) binding, 2 h. Eukaryotic translation initiation factor 4E (Mus musculus) + Eukaryotic translation …. AID 782, 2007. 220,000 compounds, 0.37% hits;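 further: 0% = full FRET control wells and 100% = background wells lacking eIF4GI fragment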
14-3-3 Bad PPI = inhibitors of 14-3-3 zeta/Bad binding, primary screen, biochemical, TR-FRET, bovine 14-3-3 zeta. 14-3-3 protein zeta/delta (Bos taurus), P63103. AID 781, 2007. inhibition, % at 21.7 µM. 220,000 compounds, 0.71% hits. TR-FRET 14-3-3zeta/Dy647-pBad peptide displacement, 1 h;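 active means inhibition above about 70%, limit read from the data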;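 further: 0% = full 14-3-3 plus peptide FRET controls and 100% = background without 14-3-3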
* = called active by the depositor; · = no result given; [ ] = dose if it differs, or a comment.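 How the source made its calls, unless noted: active means inhibition above about 30% (limit read from the data); inactive means the rest.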

SMILES	Mcl1-Bid inh	Mcl1-Noxa inh	NCF1 inh	Bim-Mcl-1	eIF4E 4G PPI	14-3-3 Bad PPI
O=C(CSc1nc2ccc([N+](=O)[O-])cc2[nH]1)c1ccc2ccccc2c1	29	62*	-13	0	-3	-11
Cc1ccc(-n2nc(C)c3c(C)c(CCC(=O)NCc4ccccc4)c(C)nc32)cc1	-7	-6	130*	-4	-3	16
CC1=C([N+](=O)[O-])C(c2ccccc2C(F)(F)F)NC(=O)N1C (centres undefined)	-16	-12	-14	·	-3	-3
O=C(NC(=S)Nc1cc(-c2nc3ccccc3[nH]2)ccc1Cl)c1ccc2c(c1)OCO2	59*	1	-22	-8	2	53
CCCN(CCC)CCNC(=O)c1cc2c(=O)n(CC)c3ccccc3c2s1	2	28	1	·	97*	10
Cc1ccc(S(=O)(=O)ON2C(=O)c3ccccc3C2=O)c(C)c1	-37	71*	-17	-17	15	13
O=C(CCN1CCc2ccccc2C1)Nc1cccc(F)c1	77*	16	-10	-5	-12	5
COc1cc(NC(=O)C2CC2)c(OC)cc1NC(=O)CCC(=O)NC1CCN(Cc2ccccc2)CC1	-27	8	0	1	-3	-7
CN1C(=O)/C(=C/c2cn(CC(=O)NCc3ccco3)c3ccccc23)NC1=S	-22	73*	-13	8	10	5
COc1ccc(-n2c(Cc3cc(=O)[nH]c(=O)[nH]3)nnc2SCC(=O)Nc2ccccc2)cc1	-23	5	47*	-2	-2	2
CCN1C(=O)/C(=C/c2cccs2)S/C1=N\S(=O)(=O)c1ccc(C)cc1	-12	-32	-16	-7	-1	1
CC(C)C(NC(=O)C12CC3CC(CC(C3)C1)C2)C(=O)NC1=NCCS1 (centres undefined)	-14	7	-10	3	40*	5
CS(=O)(=O)c1nc2ccccc2n1Cc1ccccc1	2	-1	-3	0	0	20
CCCCNC(=S)NCCN1CCCCC1	24	23	6	2	-5	66
COc1ccc(CCn2cnc(=O)c(C#N)c2C)cc1OC	-10	12	-2	-1	-2	-10
O=C(NCCCO)C(=O)NCc1ccncc1	-12	5	-7	-2	0	-10
CC(C)Nc1ccc(C(CC(N)=O)NC(=O)c2ccc(Br)cc2)cc1[N+](=O)[O-] (centres undefined)	65*	2	-16	·	-2	6
N=c1n(CC(=O)c2cccc([N+](=O)[O-])c2)c2ccccc2n1Cc1ccccc1	-6	22	-5	-6	0	-7
Clc1ccc(/C=N/Nc2ncnc3nc[nH]c23)cc1	11	25	11	·	66*	3
CCOC(=O)c1cn(CC)c2ccc(S(=O)(=O)N3CCC(C)CC3)cc2c1=O	19	43	-11	-2	8	1
COc1ccc(OC)c(N2C(=O)[C@@H]3C(c4ccccc4Cl)=NO[C@@H]3C2=O)c1	-40	59*	-1	2	17	14
CCCCOc1ccccc1NC(=O)CC1SC(=NCC)N(CC)C1=O (centres undefined)	-27	-3	13	-3	7	76*
Cc1nnc(SCc2ccc(F)cc2)n1NC/C=C/c1ccccc1	-9	2	-7	-3	2	-1
CSC1=N/C(=C\c2ccccc2F)C(=O)S1	100*	92*	-6	1	-7	-11
CCOC(=O)C(C(=O)OCC)C(C[N+](=O)[O-])c1ccccc1 (centres undefined)	-17	26	-5	0	2	-3
SMILES	Mcl1-Bid inh	Mcl1-Noxa inh	NCF1 inh	Bim-Mcl-1	eIF4E 4G PPI	14-3-3 Bad PPI
COc1cc(OC)c2ccc(=O)oc2c1C(CCN1CCN(c2ccccc2)CC1)c1ccc(N(C)C)cc1 (centres undefined)	-135	5	94*	·	-3	-1
Nc1nc(SCC(=O)Nc2ccccc2)nc2nc3c(cc12)CCCC3	-3	21	-53	1	9	20
O=C(NCC1CCCO1)c1ccc2c(=O)n(-c3ccc(F)cc3)c(=S)[nH]c2c1 (centres undefined)	-49	-12	-1	48*	-3	-3
COc1ccc(NC(=O)Nc2nnc(CC(=O)NCc3ccccc3)s2)cc1	91*	1	7	0	-1	-10
CCOC(=O)c1cccc(NC(=O)CCNS(=O)(=O)c2ccc3c(c2)CCN3C(=O)CC)c1	70*	21	1	-4	4	3
COc1ccc(N(C(=O)CNC(=O)c2cccs2)C(C(=O)NCC2CCCO2)c2ccccc2)cc1OC (centres undefined)	-20	12	-5	-5	-1	-6
Cn1c(CSCc2ccc(Cl)cc2)nnc1SCC(=O)Nc1nc2ccccc2s1	62*	1	-12	-1	-33	-6
Cc1sc(NC(=O)c2sc3nc4c(C)cccc4cc3c2N)c(C#N)c1C	97*	96*	-51	0	-2	60
O=C(O)C1CSC(c2ccccc2Cl)N1C(=O)c1ccc(Cl)cc1 (centres undefined)	12	0	87*	-1	8	-3
CC1(C)CC(=O)C(C(C#Cc2ccccc2)C2=C(O)CC(C)(C)CC2=O)=C(O)C1	8	57*	-19	-5	18	36
COC(=O)COc1ccc(NS(=O)(=O)c2cccc([N+](=O)[O-])c2)cc1	-34	5	-3	2	1	1
Cc1cc(NC(=O)c2ccc(Cl)c(S(=O)(=O)N3CCOCC3)c2)no1	-12	9	3	-5	1	-4
COC(=O)c1ccccc1NC(=O)COC(=O)c1ccc(C)c(NC(=O)c2ccco2)c1	-16	-13	-32	0	86*[fluorescence artefact?]	89*[fluorescence artefact?]
N/C(=N\N=C\c1ccnc2ccccc12)SC1CC(=O)N(c2ccc(Br)cc2)C1=O (centres undefined)	28	36	-8	-3	9	10
O=C(O)CSc1nc2ccccc2n1C1CCCCC1	50	32	0	-2	1	84*
CCNC(=O)Cn1cc(C(F)(F)F)cc(Cl)c1=O	-4	3	-7	·	-3	4
CC(C)N(Cc1cnn(C)c1)Cc1nc(Cc2ccccc2Cl)no1	-13	-7	2	-4	-3	-7
CCC(C(=O)NC1CCCC1)N(C(=O)Cn1nnc(-c2ccc(C)o2)n1)c1cnc2ccccc2c1 (centres undefined)	-37	19	1	-1	6	78*
CCCn1c(N)c(C(=O)COc2ccc(Br)cc2F)c(=O)n(C)c1=O	-18	4	-8	0	1	-9

Assay outcomes: PubChem, several laboratories
